Records with an inconclusive call do not appear. Entries that show only a call come without a potency. A number with no mark means an inactive call. Calls of active or inactive are those of the source. Calls follow the shape of the dose curve; as a rule, active = well fitted curve in the direction sought with a large enough effect; inconclusive = small, poorly fitted or top-dose-only effect, or another doubt; inactive = no such curve, though single readings can be large; an effect the other way counts as inactive or inconclusive.
What was measured:
[1] = target: Rap guanine nucleotide exchange factor 3 (Homo sapiens) (UniProt O95398); assay: Confirmatory qHTS for antagonist of cAMP-regulated guanine nucleotide exchange factor 3 (EPAC1) (AID 1645880); conditions: EPAC1 Rap1B-BODIPY-GDP exchange, fluorescence; activity, negative = inhibition: at 115 µM (top of the series); also: nearly all actives have a fitted effect of over 55% in size; also: potency is read from the fitted curve at half-maximal effect
How it was run: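 Nucleotide exchange uses 100 nM EPAC1, 250 nM RAP1B-BODIPY-GDP and 50 uM GDP, with compounds in a concentration-titration series. After 5 min at room temperature, fluorescence (480 nm ex/540 nm em) is read every 5 min for 30 min. Data are normalized to control ATA and DMSO.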

[2] = target: Rap guanine nucleotide exchange factor 3 (Homo sapiens) (UniProt O95398); assay: Confirmatory qHTS for agonist of cAMP-regulated guanine nucleotide exchange factor 3 (EPAC1) (AID 1645881); conditions: EPAC1 Rap1B BODIPY-GDP exchange fluorescence; series mostly up to 154 µM; also: nearly all actives have a fitted effect of over 75% in size; also: potency is read from the fitted curve at half-maximal effect;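 as to activation: EPAC1 catalysed release of BODIPY-GDP from Rap1B seen as fluorescence loss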
[3] = target: Rap guanine nucleotide exchange factor 4 (Homo sapiens) (UniProt Q8WZA2); assay: Confirmatory qHTS for agonist of cAMP-regulated guanine nucleotide exchange factor 4 (EPAC2) (AID 1645884); conditions: EPAC2 GEF activity, Rap1B-BODIPY-GDP fluorescence; series mostly up to 154 µM;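 also: nucleotide exchange releases bodipy-GDP from Rap1 and this lowers its fluorescence; nearly all actives have a fitted effect of over 65% in size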; also: potency is read from the fitted curve at half-maximal effect
[4] = target: Rap guanine nucleotide exchange factor 4 (Homo sapiens) (UniProt Q8WZA2); assay: Confirmatory qHTS for antagonist of cAMP-regulated guanine nucleotide exchange factor 4 (EPAC2) (AID 1645885); conditions: EPAC2 Rap1B-BODIPY-GDP exchange fluorescence, biochemical; series mostly up to 12.7 µM; also: nearly all actives have a fitted effect of over 25% in size; also: potency is read from the fitted curve at half-maximal effect
[5] = target: Rap guanine nucleotide exchange factor 3 (Homo sapiens) (UniProt O95398); assay: Counterscreen qHTS for antagonist of cAMP-regulated guanine nucleotide exchange factor 3 (EPAC1) (AID 1645888); conditions: Rap1B-BODIPY-GDP nucleotide exchange, fluorescence; series mostly up to 154 µM;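 also: fluorescence loss as bound BODIPY-GDP is released from Rap1B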
How it was run: (§1)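 Measured: fluorescence of BODIPY-GDP bound to Rap1B, which falls as exchange proceeds. Conditions include 50 uM competing GDP, 5 and 30 min reads, and a later cAMP challenge for antagonist detection.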

[6] = target: Rap guanine nucleotide exchange factor 3 (Homo sapiens) (UniProt O95398); assay: Counterscreen qHTS for agonist of cAMP-regulated guanine nucleotide exchange factor 3 (EPAC1) (AID 1645889); conditions: EPAC1 Rap1B-BODIPY-GDP exchange, fluorescence; series mostly up to 154 µM; also: nearly all actives have a fitted effect of over 40% in size; also: potency is read from the fitted curve at half-maximal effect
How it was run: as §1

Sequence of Rap guanine nucleotide exchange factor 3 (Homo sapiens) (O95398 whole entry, looked up): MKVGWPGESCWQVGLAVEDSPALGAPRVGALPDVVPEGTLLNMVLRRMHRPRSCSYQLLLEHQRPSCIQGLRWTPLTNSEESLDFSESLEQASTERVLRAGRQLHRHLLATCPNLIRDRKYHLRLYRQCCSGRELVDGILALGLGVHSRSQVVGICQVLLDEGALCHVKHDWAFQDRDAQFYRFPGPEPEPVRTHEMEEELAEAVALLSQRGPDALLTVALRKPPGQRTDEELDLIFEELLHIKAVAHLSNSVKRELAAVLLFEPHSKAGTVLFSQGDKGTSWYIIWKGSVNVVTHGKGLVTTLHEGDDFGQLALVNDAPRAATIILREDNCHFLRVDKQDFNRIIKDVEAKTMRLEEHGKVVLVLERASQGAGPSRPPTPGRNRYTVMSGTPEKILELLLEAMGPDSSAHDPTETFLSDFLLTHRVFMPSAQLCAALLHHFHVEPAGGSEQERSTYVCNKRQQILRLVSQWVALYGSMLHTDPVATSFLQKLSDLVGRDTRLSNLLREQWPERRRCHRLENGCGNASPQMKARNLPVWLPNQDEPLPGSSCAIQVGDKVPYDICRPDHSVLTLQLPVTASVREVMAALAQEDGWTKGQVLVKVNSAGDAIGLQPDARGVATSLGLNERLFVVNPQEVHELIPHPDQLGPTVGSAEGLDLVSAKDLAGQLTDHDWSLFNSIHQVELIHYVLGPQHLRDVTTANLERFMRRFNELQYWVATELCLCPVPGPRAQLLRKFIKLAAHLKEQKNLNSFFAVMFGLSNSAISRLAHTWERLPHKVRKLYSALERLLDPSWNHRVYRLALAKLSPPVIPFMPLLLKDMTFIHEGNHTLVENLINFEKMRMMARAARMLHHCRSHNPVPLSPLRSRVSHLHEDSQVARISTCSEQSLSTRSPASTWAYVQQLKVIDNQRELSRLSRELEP
Sequence of Rap guanine nucleotide exchange factor 4 (Homo sapiens) (Q8WZA2 whole entry, looked up): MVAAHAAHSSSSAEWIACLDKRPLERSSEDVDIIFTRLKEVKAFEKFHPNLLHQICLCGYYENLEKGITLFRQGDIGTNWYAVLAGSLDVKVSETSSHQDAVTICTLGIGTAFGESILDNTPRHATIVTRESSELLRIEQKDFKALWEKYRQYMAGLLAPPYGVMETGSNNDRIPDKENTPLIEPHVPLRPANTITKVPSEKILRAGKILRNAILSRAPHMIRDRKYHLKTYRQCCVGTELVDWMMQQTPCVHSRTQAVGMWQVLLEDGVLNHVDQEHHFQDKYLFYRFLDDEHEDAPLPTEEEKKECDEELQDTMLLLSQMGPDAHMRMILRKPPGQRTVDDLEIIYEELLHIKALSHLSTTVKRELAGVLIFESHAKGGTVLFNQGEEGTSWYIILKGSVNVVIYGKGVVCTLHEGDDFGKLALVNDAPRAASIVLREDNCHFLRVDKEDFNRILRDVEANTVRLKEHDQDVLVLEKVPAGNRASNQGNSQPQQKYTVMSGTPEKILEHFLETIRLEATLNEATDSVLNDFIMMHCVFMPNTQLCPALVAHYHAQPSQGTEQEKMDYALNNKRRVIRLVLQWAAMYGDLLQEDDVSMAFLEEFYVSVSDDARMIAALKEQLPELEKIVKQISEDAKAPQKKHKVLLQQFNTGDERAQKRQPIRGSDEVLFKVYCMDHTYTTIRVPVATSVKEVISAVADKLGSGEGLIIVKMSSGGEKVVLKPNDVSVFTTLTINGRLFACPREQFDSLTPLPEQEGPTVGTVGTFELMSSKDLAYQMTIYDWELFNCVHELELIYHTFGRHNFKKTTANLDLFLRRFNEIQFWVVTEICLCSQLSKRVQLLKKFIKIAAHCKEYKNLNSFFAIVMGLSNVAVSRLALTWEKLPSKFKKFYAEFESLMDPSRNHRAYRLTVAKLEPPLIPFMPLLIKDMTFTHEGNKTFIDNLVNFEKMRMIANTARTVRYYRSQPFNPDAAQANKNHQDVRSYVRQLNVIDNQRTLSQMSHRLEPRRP

SMILES	Potency [1]	Potency [2]	activation [3]	Potency [4]	activity change, negative = inhibition [5]	activation [6]	Potency [3]	Potency [5]	Potency [6]	outcome [4]
COc1cc(C(C)=O)ccc1COc1ccc(C(=O)O)cc1OC	inactive	inactive	7.71% [at 17.1 µM, percent relative to cAMP agonist control]	inactive	-10.4% [at 30.8 µM]	-0.313% [at 30.8 µM]				
CCN(CC)c1ccc2cc(-c3nc(-c4cccs4)no3)c(=O)oc2c1	inactive	100 µM (active)		3.38 µM (active)			35.5 µM (active)	inactive	79.4 µM (active)	
COc1cccc(NS(=O)(=O)c2ccc3c(c2)C2C=CCC2C(c2ccc(C(=O)O)cc2)N3)c1 (stereo not drawn)	9.53 µM (active)	inactive		inactive			inactive	inactive	inactive	
Cc1cc(Br)ccc1-n1[nH]c(C)c(C=Nc2cccc3nsnc23)c1=O	inactive	inactive		inactive			inactive	inactive	inactive	
Cc1ccn2c(-c3csc(NCc4ccccc4)n3)c(C)nc2c1	inactive	inactive								
Cc1ccc(C2CC(=O)Oc3cc(C)c(Br)c(C)c32)cc1 (stereo not drawn)	inactive	inactive		2.13 µM (active)			inactive	inactive		
O=C1C2CCCN2C(c2ccccc2F)N1c1cccc(Cl)c1 (stereo not drawn)	inactive	inactive	0.711% [at 17.1 µM, percent relative to cAMP agonist control]	inactive	-15.2% [at 30.8 µM]	9.98% [at 30.8 µM]				
O=C(C1CCN(S(=O)(=O)N2CCOCC2)CC1)N1CCN(c2ccccc2)CC1	inactive	inactive		inactive			inactive	inactive	inactive	
CCCCNC(=O)c1cc(-c2ccc3c(c2)OCO3)on1	inactive	inactive		inactive			inactive	inactive	inactive	
CC(=O)NNC(=O)c1sc(=S)n2c1[nH]c(=O)c1sccc12	37.9 µM (active)	inactive		inactive			inactive	inactive	inactive	
COc1ccccc1N1CCN(S(=O)(=O)c2ccc3c(c2)NC(=O)C(C)C(=O)N3)CC1 (stereo not drawn)	inactive	inactive		inactive			inactive	inactive	inactive	
CCCN1C(=O)c2[nH]nc(-c3cccc(OC)c3)c2C1c1ccccn1 (stereo not drawn)	inactive	inactive					inactive	inactive	inactive	inactive [at 12.7 µM]
CCOC(=O)C1=CCN(S(=O)(=O)c2ccc(C)cc2)C1c1cccc(Cl)c1 (stereo not drawn)	inactive	inactive		inactive			inactive	inactive	inactive	
COc1ccc2nc3oc(C(=O)Nc4cccc(C(F)(F)F)c4)cc3cc2c1	inactive	inactive		inactive			inactive	inactive	inactive	
COC(=O)[C@H](CC(C)C)NC(=O)CC[C@H]1O[C@@H](n2ccc(=O)[nH]c2=O)[C@H](O)[C@@H]1O	inactive	inactive		inactive			inactive	inactive	inactive	
Cc1ccc(C(=O)Nc2ccccc2[N+](=O)[O-])cc1S(=O)(=O)N1CCOCC1	inactive	inactive		inactive			inactive	inactive	inactive	
Cc1cccc(C)c1OC(=O)c1ccccc1	inactive	inactive	9.32% [at 17.1 µM, percent relative to cAMP agonist control]	inactive	6.4% [at 30.8 µM]					
CC(=O)Nc1ccc(S(=O)(=O)Nc2nc(-c3ccc(C(C)(C)C)cc3)cs2)cc1	44.7 µM (active)	inactive	0% [at 17.1 µM, percent relative to cAMP agonist control]	inactive	-15.7% [at 30.8 µM]	8.98% [at 30.8 µM]				
Cc1cccc(NC(=O)c2cc(S(=O)(=O)N(C)c3ccc(F)cc3)ccc2Cl)n1	inactive	inactive		inactive			inactive	inactive		
O=c1c(-c2ccc(F)cc2)[n+]([O-])c2ccccc2n1OCc1ccccn1	inactive	inactive	-8.77% [at 17.1 µM, percent relative to cAMP agonist control]	inactive	1.53% [at 30.8 µM]	6.02% [at 30.8 µM]				
Cc1nnc(SCc2nnc(-c3ccc(Cl)cc3)o2)n1-c1ccccc1	inactive	inactive		inactive			inactive	inactive	inactive	
CCOC(=O)c1c(NC(=O)c2ccccc2OCC)sc2c1CCC(CC)C2 (stereo not drawn)	inactive	inactive		inactive			inactive	inactive		

SMILES	Potency [1]	Potency [2]	activation [3]	Potency [4]	activity change, negative = inhibition [5]	activation [6]	Potency [3]	Potency [5]	Potency [6]	outcome [4]
Cc1ccc(Nc2ccc(N3CCN(C(=O)c4ccc([N+](=O)[O-])cc4)CC3)nn2)cc1	inactive	inactive		inactive			inactive	inactive	inactive	
CC(=O)Nc1sc(/C(C#N)=C\c2cccc(Cl)c2)nc1-c1ccc(C)cc1	inactive	inactive	-17.2% [at 17.1 µM, percent relative to cAMP agonist control]	inactive	148% [at 30.8 µM]					
COc1cccc2c1Oc1ncccc1N(C(=O)CCC(=O)NCc1cccc(C)c1)C2	inactive	inactive		inactive			inactive	inactive	inactive	
CCc1cc2c(=O)c(-c3nc4ccccc4n3C)coc2c(CN2CCCCC2C)c1O (stereo not drawn)	inactive	inactive		inactive			inactive	inactive	inactive	
CC(Oc1ccc(Br)cc1)C(=O)NCC(c1cccs1)N1CCOCC1 (stereo not drawn)	inactive	inactive		inactive			inactive	inactive		
COc1ccc(NC(=O)N2CCN3CCCCC3C2)cc1OC (stereo not drawn)	inactive	inactive		inactive			inactive	inactive	inactive	
N#Cc1c(N2CCCCC2)nc(N)c2c(N)nc(SCC(=O)O)cc12	31.6 µM (active)	inactive	13.6% [at 17.1 µM, percent relative to cAMP agonist control]	inactive	35.9% [at 30.8 µM]					
COc1ccc(/C(N)=N/OC(=O)c2ccc(C)c([N+](=O)[O-])c2)cc1	inactive	inactive	8.03% [at 17.1 µM, percent relative to cAMP agonist control]	inactive	4.78% [at 30.8 µM]	16.7% [at 30.8 µM]				
CCOC(=O)C1(c2ccccc2)SC(C(=O)OCC)(c2ccccc2)S1 (stereo not drawn)	inactive	inactive		53.6 µM (active)			inactive	inactive	inactive	
Cc1c2cn[nH]c(=O)c2c(C)n1-c1ccccc1	inactive	inactive		inactive			inactive	inactive		
COc1ccc(S(=O)(=O)NC(CCSC)C(=O)NC2CCCCC2)cc1 (stereo not drawn)	inactive	inactive		inactive			inactive	inactive	inactive	
CCOC(=O)COc1ccc(Br)cc1/C=C/c1[nH]c(=O)[nH]c(=O)c1[N+](=O)[O-]	7.57 µM (active)	inactive		inactive			inactive	inactive		
Cc1ccc(-n2nnnc2SCC(=O)NCC2(N3CCOCC3)CCCCC2)cc1	inactive	inactive		inactive			inactive	inactive	inactive	
Cc1[nH]n(-c2ncc(-c3ccccc3)s2)c(=O)c1C(c1ccc(Cl)cc1)C(C#N)C#N (stereo not drawn)	22.4 µM (active)	inactive	-0.2% [at 17.1 µM, percent relative to cAMP agonist control]	inactive	-10.4% [at 30.8 µM]					
CC1Cc2nc(SCC(=O)N3CCCc4ccccc43)n(C)c(=O)c2S1 (stereo not drawn)	inactive	inactive	-4.86% [at 17.1 µM, percent relative to cAMP agonist control]	inactive	-11.9% [at 30.8 µM]	4.66% [at 30.8 µM]				
CC1(C(=O)NS(=O)(=O)c2ccc3c(c2)CCO3)CCN1C(=O)C1(c2ccc(Cl)cc2)CCC1 (stereo not drawn)	39.8 µM (active)	inactive	1.36% [at 17.1 µM, percent relative to cAMP agonist control]	inactive	-29.8% [at 30.8 µM]	34% [at 30.8 µM]				
Cc1ccc(-c2c3c(=O)n(C)c(=O)n(C)c3c3c(C(F)(F)F)nc4ccccc4n23)cc1	inactive	inactive		inactive			inactive	inactive		
Cc1ccccc1NC1c2ccccc2C(=O)N1Cc1ccco1 (stereo not drawn)	inactive	inactive	2.58% [at 17.1 µM, percent relative to cAMP agonist control]	inactive	-11.4% [at 30.8 µM]	17.8% [at 30.8 µM]				
Cc1nc2c(C(=O)NCCc3ccc(Cl)cc3)c[nH]n2c(=O)c1Cc1ccccc1F	84.9 µM (active)	inactive		inactive			inactive	inactive	inactive	
CCC(C)Sc1nc2c(c(=O)[nH]c(=O)n2C)n1CC(O)COc1cccc2ccccc12 (stereo not drawn)	inactive	inactive		inactive			inactive	inactive	inactive	
O=C(O)c1ccc(N/N=C/c2cccc(C(F)(F)F)c2)cc1	inactive	inactive		inactive			inactive	inactive	inactive	

Reference: PubChem BioAssay (NCATS)
